Drawing on PubChem BioAssay AID425 (Sanford-Burnham Center for Chemical Genomics, 2006), this text covers inhibition for 27 compounds.

The campaign covered roughly 110,000 compounds. About 190 (0.17%) were called active. What follows is part of a selection rich in actives, with near analogues and random picks from the rest. Potency and affinity values are given separately. A number with no mark means an inactive call. No stated cut-off is given here; in the data, active means inhibition above about 50%; inactive means the rest.

The test deals with Dual specificity protein phosphatase 6 (Rattus norvegicus) (UniProt Q64346). The experiment in a line: MKP-3 phosphatase inhibitors, primary screen, biochemical, rat enzyme, in vitro (AID 425).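 Further: plate controls were vehicle for no effect and reference inhibitor for full effect.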 To be noted: recombinant MKP-3 phosphatase activity, fluorescence; at 20 µM; stronger effect = higher value.
Sequence of Dual specificity protein phosphatase 6 (Rattus norvegicus) (Q64346 whole entry, looked up): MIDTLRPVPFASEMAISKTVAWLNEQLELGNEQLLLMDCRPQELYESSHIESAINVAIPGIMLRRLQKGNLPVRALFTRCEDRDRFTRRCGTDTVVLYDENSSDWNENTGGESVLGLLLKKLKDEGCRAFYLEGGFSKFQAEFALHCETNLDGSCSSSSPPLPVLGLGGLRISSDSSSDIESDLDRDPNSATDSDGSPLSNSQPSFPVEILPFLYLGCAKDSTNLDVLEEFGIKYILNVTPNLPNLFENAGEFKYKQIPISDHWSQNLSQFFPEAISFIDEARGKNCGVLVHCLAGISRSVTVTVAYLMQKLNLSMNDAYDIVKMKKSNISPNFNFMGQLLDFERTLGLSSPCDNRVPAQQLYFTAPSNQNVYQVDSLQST
As for `O=C1CC(c2cccs2)CC2=C1C(c1ccsc1)Nc1ccccc1N2` (centres undefined), the inhibition – broadly, the relative decrease from the control value, in per cent – is -0.1%. In the case of `O=c1c2ccc(Br)c3cccc(c32)c2nc3ccc4c5c(ccc(c35)n12)CC4`, the inhibition was 0.3%. As for `CCN(CC)c1ccc(/C=C2/SC(=O)N(CNc3ccc(OC)c(Cl)c3)C2=O)cc1`, the figure is 2.6%; as for `COn1c(C)c(C)c2c3nonc3ccc21`, 86.9% (active). Then `CCOC(=O)C1=C(C)N=c2s/c(=C\c3ccc(OCC)cc3)c(=O)n2C1c1ccccc1` (centres undefined), with 2.8%; and `CN(C)c1ccc(NC(=S)Nc2ccccc2)cc1`, with 0.8%. As for `O=C(O)c1ccc(-n2c(=O)c3ccccc3c3ccccc3c2=O)cc1`, the figure is 1.5%; as for `CN1CCN(CCCn2cnc3c(=O)oc4ccccc4c32)CC1`, -0.6%.

Regarding `Cc1ccc2c(c1)C1C=CCC1C(c1ccc([N+](=O)[O-])cc1)N2` (centres undefined), the inhibition is 3.4%. As to `O=C(O)c1ccc(CN2CCOCC2)cc1`, the inhibition is 1.1%. For `Cc1c(NC(=O)COc2ccccc2[N+](=O)[O-])cccc1-c1nc2ncccc2o1`, the inhibition was 59.4% (active). Then `Cc1ccc(-c2ccccc2)n1-c1cccc(C(=O)O)c1`, with 2.4%; and `O=C1C(=O)c2ccccc2C(O)=C1[N+](=O)[O-]`, with 106% (active); and `Cc1c(O)ccc2c1oc(=O)c1ccccc12`, with 1.2%. As for `O=C(O)c1ccccc1-c1ccc(/C=c2\sc3nc4cc(Br)cnc4n3c2=O)o1`, the inhibition is 52.1% (active). Then `Cn1c(/C=C/c2cccnc2)nc2ccccc2c1=O`, with -2.3%; and `Cc1ccc(N2CC(C(=O)Nc3ccc(N(C)C)cc3)CC2=O)cc1` (centres undefined), with 2.6%. With `O=C(NCCNc1ccc(Cl)cc1[N+](=O)[O-])c1ccccc1Cl`, the inhibition is 1.9%. For `COc1ccc(C(=O)/C=C/c2c(Cl)cccc2Cl)cc1`, the inhibition was 10.2%. With `CC(=O)NC1=C(N(C)C)C(=O)c2ccccc2C1=O`, the inhibition was 0.7%. As for `O=C(O)c1cccc(-c2ccc(/C=N/Nc3ccc([N+](=O)[O-])cn3)o2)c1`, the figure is 51.1% (active); as for `O=C(Nc1ccc2nn(-c3ccccc3)nc2c1)c1cc(I)ccc1Cl`, 3.4%. Then `COc1ccc(/C=C2\C=C(c3ccc(Br)cc3)OC2=O)cc1[N+](=O)[O-]`, with 5.6%; and `Cc1ccc(OCC(=O)N/N=C\c2ccc(-c3ccc([N+](=O)[O-])cc3)o2)cc1`, with -0.5%. As for `C/C(=N\NC(=O)C1(C)CC1(Br)Br)c1ccc(Br)s1` (centres undefined), the figure is 0.4%; as for `CN1C(=O)NC(=O)/C(=C/c2ccc(-c3ccc(Cl)cc3Cl)o2)C1=O`, 66.9% (active); as for `O=C(CCCC(=O)OCC(F)(F)C(F)F)Nc1ccc(F)cc1F`, -2.5%.
